Assay results from the supplement of paper PMC3334620.
In all, about 33,000 sequences were measured (“E-score (-0.5 to 0.5)”: median about -0.012, highest 2% from about 0.27 on). The sample holds the highest values, similar sequences and a random draw of the others, so the mix is not that of the screen.

Target: T1, Vhr1 (UniProt P40522)
T1 sequence: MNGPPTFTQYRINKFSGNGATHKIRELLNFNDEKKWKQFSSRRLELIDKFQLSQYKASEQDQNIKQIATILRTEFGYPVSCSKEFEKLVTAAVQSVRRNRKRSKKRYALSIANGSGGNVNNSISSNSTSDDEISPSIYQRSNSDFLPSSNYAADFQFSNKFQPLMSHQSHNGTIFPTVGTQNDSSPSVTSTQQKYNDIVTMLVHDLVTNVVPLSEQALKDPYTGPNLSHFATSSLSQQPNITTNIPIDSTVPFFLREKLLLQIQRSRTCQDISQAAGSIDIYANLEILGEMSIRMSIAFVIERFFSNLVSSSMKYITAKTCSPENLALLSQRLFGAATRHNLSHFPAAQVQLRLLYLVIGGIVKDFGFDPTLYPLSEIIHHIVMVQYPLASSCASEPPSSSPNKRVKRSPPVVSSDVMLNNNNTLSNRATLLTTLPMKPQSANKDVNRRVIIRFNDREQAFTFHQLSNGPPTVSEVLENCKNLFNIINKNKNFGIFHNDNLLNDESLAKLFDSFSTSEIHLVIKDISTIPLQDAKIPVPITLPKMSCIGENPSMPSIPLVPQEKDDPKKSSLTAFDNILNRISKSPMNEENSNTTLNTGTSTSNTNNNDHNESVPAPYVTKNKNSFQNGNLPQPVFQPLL
Assay: PBM E-score (8-mer binding enrichment) (E-score (-0.5 to 0.5)); higher = stronger / more preferred TF binding
Conditions: protein concentration: 200 nM; construct: GST-full length
Experimental: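 Universal 'all 10-mer' protein binding microarrays (Agilent AMADID 015681) probed with GST-tagged S. cerevisiae TFs (full-length or DBD) made by in vitro transcription/translation (PURExpress), about 100-200 nM. Bound TF was detected with fluorescent anti-GST. Each ungapped 8-mer (which stands for itself and its reverse complement) is scored by the PBM enrichment score (E-score), a modified Wilcoxon-Mann-Whitney statistic from -0.5 to +0.5, computed with the Universal PBM Analysis Suite. Scale: above 0.35 generally sequence-specific binding.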

In order of rising “PBM E-score” value:
1. AGCTTCTA  -0.278
2. TCTAGAAA  -0.272
3. AATTGAGG  -0.233
4. CCCTTCTA  -0.218
5. AAGGGCTC  -0.218
6. GGGACTAA  -0.209
7. AAGACTAG  -0.209
8. CAAAAGGA  -0.2
9. CTTAAGTA  -0.199
10. GGCTCAAC  -0.199
11. ACGTGACA  -0.197
12. AGAAGATA  -0.193
13. CGGAATTA  -0.193
14. AGGTGGAG  -0.191
15. TTCCTCAA  -0.19
16. CGCCCTCA  -0.16
17. ATAGGCCA  -0.159
18. CGTGGTGA  -0.158
19. TGAAATAA  -0.158
20. ACTTGGGA  -0.155
21. AGGGGGCA  -0.151
22. ACGTGACG  -0.137
23. ATGAAGCG  -0.136
24. ACTGGCCT  -0.135
25. ACGGGAGG  -0.13
26. CTTTCAAC  -0.128
27. ACTGGCAC  -0.113
28. TCAGTTAA  -0.108
29. CGAAGTGC  -0.107
30. AGAGTCTG  -0.106
31. CACCTTAA  -0.0968
32. CTAGGTTC  -0.0959
33. ACGTCAGA  -0.0949
34. CTCTTCAG  -0.0887
35. GCTAAACA  -0.0852
36. AGGGCTCG  -0.079
37. CGTGATCC  -0.0765
38. AATTGAGA  -0.0698
39. AGTCTACC  -0.0695
40. AGGGTTGC  -0.068
41. CCGAATGC  -0.0649
42. CGGCAGCA  -0.0628
43. CGCCAAGA  -0.0615
44. AATAGTCT  -0.0519
45. AGGTGACG  -0.0476
46. GAAGGATC  -0.0379
47. GGGAATAA  -0.0372
48. AGTTGCAT  -0.0357
49. ATTCGAGC  -0.0346
50. TATAGTGA  -0.0332
51. CGAACTAG  -0.0301
52. CACTCGAG  -0.029
53. AGGCAGCC  -0.0232
54. CCTTGCGA  -0.0209
55. ACAGTTGG  -0.02
56. CAGACGGC  -0.0191
57. AGTGATAG  -0.0174
58. ACATTTAT  -0.0139
59. GAATCGAC  -0.005
60. AGCCAGTG  0.00862
61. CTCATAAC  0.00985
62. CTAGCTGA  0.0125
63. ACAAATCG  0.0133
64. CTCATGAA  0.0223
65. ACTTGCGA  0.0242
66. CATCACAA  0.0244
67. GATAGTCC  0.0259
68. GGCCATAC  0.0276
69. TCCCTGCA  0.0302
70. CGGAGCGA  0.0369
71. ATCAGCTA  0.0387
72. AGGAATCG  0.0478
73. AGGTGACA  0.0488
74. AGACTAAC  0.0491
75. CGGACTAC  0.0519
76. AGGACTAA  0.054
77. CACATGAA  0.0563
78. CGGAATCC  0.0628
79. CACATGAG  0.065
80. AGGACTAC  0.067
81. ATTGATTG  0.0691
82. ACAATCGT  0.0768
83. AACCCATT  0.0791
84. GATAGTAA  0.0876
85. CTCATGAG  0.0895
86. GAAACACA  0.0985
87. CGGACTAA  0.102
88. CAGATGTC  0.105
89. CGCGAGTA  0.112
90. CATAGTCC  0.115
91. AATGTGGT  0.115
92. AAGACTAA  0.116
93. ATGCTGTG  0.116
94. CAGACTAA  0.117
95. ATCATGAA  0.118
96. AGCGAGTA  0.119
97. AGGAATCC  0.119
98. GATCAGTA  0.121
99. AAGACTAC  0.122
100. CAATCCTG  0.122
101. CCAGTCGC  0.13
102. CTACTGAA  0.132
103. CACAACGC  0.134
104. CAGACTAC  0.136
105. AAAGTCGC  0.137
106. AAACGCAC  0.142
107. ACCCCTGA  0.143
108. CTGGCTGA  0.143
109. AGTGTGAG  0.147
110. AATAGTCG  0.148
111. AATTGACT  0.149
112. TATAGTAA  0.15
113. AGTAGGCA  0.154
114. AACTGATC  0.157
115. AGAGTCGA  0.157
116. ACGACTAG  0.162
117. CGCGATTA  0.162
118. AGCGATTC  0.168
119. GGGAATGA  0.169
120. ATGGTCCG  0.175
121. CGATCGCA  0.178
122. ATATGGAA  0.178
123. TGAATCCA  0.185
124. TAGAATCA  0.185
125. AGCGAGTG  0.192
126. GACATGAC  0.202
127. AGTGTGAC  0.209
128. AGTGATTA  0.216
129. AAGAATCA  0.222
130. CGAGTCGA  0.224
131. ATGTGGTG  0.227
132. ATCATGAG  0.235
133. CTCGAGTC  0.235
134. CGTGATTA  0.236
135. AGTGATAC  0.237
136. CATAGTCG  0.238
137. ATAGTCGC  0.243
138. CACCCTGA  0.245
139. GACCCATA  0.251
140. GTCATGAA  0.257
141. GTGACTTA  0.259
142. CGAGCGAG  0.262
143. AACCCATA  0.271
144. AATTGAGT  0.272
145. CACATGAC  0.272
146. AGCGAGTC  0.275
147. CGCGATTC  0.278
148. AGGAATCA  0.28
149. CGGCAGCC  0.282
150. AGTGATTC  0.285
151. AACCCTGA  0.286
152. GCTTGCGA  0.295
153. AGTGTGAT  0.296
154. GGGAATCA  0.307
155. GTCATGAC  0.31
156. CAGAATCA  0.313
157. TATAGTCA  0.318
158. CTCATGAC  0.326
159. CGTGATTC  0.326
160. AGAGTCGG  0.329
161. ATCATGAC  0.335
162. AGAGTCGC  0.338
163. CGAGTCGC  0.34
164. AGTGATTG  0.343
165. AATAGTCA  0.344
166. CGCGAGTC  0.355
167. GATAGTCA  0.357
168. CTGACTAA  0.359
169. CTGACTAC  0.361
170. ATGACTAG  0.369
171. CATAGTCA  0.37
172. ACGTGACT  0.41
173. CGGAATCA  0.412
174. ATGACTAA  0.42
175. AGGTGACT  0.425
176. GTGACTAA  0.428
177. ATGACTAC  0.462
